The text below walks through data of PMC4336329 (PLoS ONE, 2015).

Out of some 310,000 compounds screened, about 2,200 (0.71%) showed an effect of 50% or more. The effect is printed as a negative number. The entries come from a sample that favours strong results as a whole.

human ether-à-go-go-related gene (hERG) potassium channel, sequence (Q12809 whole entry, looked up): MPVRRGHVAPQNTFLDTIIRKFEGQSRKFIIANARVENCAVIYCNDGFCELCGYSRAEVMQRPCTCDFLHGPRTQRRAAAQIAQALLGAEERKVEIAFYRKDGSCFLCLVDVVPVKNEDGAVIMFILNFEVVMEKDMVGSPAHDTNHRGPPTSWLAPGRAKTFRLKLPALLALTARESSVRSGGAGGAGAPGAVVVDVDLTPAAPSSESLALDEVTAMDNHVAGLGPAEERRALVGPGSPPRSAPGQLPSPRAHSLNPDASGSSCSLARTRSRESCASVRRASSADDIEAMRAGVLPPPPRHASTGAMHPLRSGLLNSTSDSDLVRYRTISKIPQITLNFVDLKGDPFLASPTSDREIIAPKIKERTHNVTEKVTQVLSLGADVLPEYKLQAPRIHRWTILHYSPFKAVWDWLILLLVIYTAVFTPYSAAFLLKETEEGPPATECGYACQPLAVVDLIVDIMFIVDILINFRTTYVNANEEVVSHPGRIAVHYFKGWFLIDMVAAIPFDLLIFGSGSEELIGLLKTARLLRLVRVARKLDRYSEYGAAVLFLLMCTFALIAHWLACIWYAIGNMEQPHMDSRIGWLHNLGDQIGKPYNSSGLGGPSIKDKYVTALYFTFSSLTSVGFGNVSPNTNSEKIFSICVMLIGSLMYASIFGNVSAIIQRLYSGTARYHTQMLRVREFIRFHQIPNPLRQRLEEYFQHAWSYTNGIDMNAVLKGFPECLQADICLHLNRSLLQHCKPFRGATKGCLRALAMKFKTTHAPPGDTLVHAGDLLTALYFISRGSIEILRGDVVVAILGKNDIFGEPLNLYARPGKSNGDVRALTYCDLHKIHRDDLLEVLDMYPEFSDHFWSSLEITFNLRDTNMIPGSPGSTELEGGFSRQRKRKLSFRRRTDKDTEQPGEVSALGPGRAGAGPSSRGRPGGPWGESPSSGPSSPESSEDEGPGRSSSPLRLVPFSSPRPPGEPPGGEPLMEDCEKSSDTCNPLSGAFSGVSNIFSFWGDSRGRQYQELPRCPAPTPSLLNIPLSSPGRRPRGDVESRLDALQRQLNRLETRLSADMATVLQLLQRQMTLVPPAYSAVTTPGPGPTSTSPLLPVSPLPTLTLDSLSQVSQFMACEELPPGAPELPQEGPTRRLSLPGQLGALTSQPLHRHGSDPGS

The assay addresses human ether-à-go-go-related gene (hERG) potassium channel (human, UniProt Q12809). In words: primary screen, population patch clamp on CHO cells stably expressing hERG; higher = less effect of the substance.
Turning to `COc1cc2c(c(OC)c1OC)-c1c(cc(OC)c(OC)c1OC)C[C@H](C)[C@H](C)C2`, the “hERG current change (%, negative = inhibition) at 1uM” value is on record as -22.5%.
In the case of `CCc1ccc2c(CN(CC)Cc3nc4ccccc4c(=O)[nH]3)cc(=O)oc2c1`, the “hERG current change (%, negative = inhibition) at 1uM” value is reported as -60.5%.
As to `Cc1ccccc1-c1nc(CN2CCC(C(=O)NCc3ccco3)CC2)c(C)o1`, the “hERG current change (%, negative = inhibition) at 1uM” value is given as -34.7%.
Turning to `COc1cc(C)c(CN2CCN(CC(=O)Nc3ccccc3C(=O)NC3CC3)CC2)cc1OC`, the “hERG current change (%, negative = inhibition) at 1uM” value was -87.6%.
Take `C=CCn1c(SCC(=O)NNC(=O)Nc2ccc(C)cc2)nnc1-c1ccccc1`: the “hERG current change (%, negative = inhibition) at 1uM” value is given as 1.92%.
In the case of `Cl.Clc1ccc(CN2C3=NCCN3c3ccccc32)cc1`, the “hERG current change (%, negative = inhibition) at 1uM” value was -40.4%.
Turning to `Cc1cc2n(n1)SC(Nc1cc(Cl)ccc1Cl)N2` (stereo not shown), the “hERG current change (%, negative = inhibition) at 1uM” value stood at 7.4%.
In the case of `COc1cc(Cl)c(C)cc1NC(=O)CSc1sc2c(O)cc(=O)[nH]c2c1C#N`, the “hERG current change (%, negative = inhibition) at 1uM” value stood at 18.7%.
As for `CN(C)CCCNC(=O)/C(=C\C=C\c1ccccc1)NC(=O)c1ccc([N+](=O)[O-])cc1`, the figure is -42%; as for `CC(C)(C)C(=O)N1NC(=Nc2ccccc2)SC1(C)C`, 7.38%; as for `Cc1cc(C)nc(N2CCC(C(=O)NCc3ccccc3F)CC2)n1`, 1.75%.
On to `O=C(CN1CCN(Cc2ccccc2)CC1)Nc1nc2ccccc2s1`, for which the “hERG current change (%, negative = inhibition) at 1uM” value turned out to be -24.1%.
On to `CCCN1CCC(=O)N([C@H](CSc2ccc(OC)cc2)CC(C)C)CC1`, for which the “hERG current change (%, negative = inhibition) at 1uM” value is given as -42.3%.
With `COc1cc(C(=O)NC2Cc3ccccc3C2)ccc1OC1CCN(C(C)=O)CC1`, the “hERG current change (%, negative = inhibition) at 1uM” value is reported as 9.82%.
Regarding `Clc1ccc2c(NCc3ccco3)ncnc2c1`, the “hERG current change (%, negative = inhibition) at 1uM” value is -1.55%.
As for `CCCCCCCC(=O)NNC(=O)c1c(O)c2ccccc2[nH]c1=O`, the “hERG current change (%, negative = inhibition) at 1uM” value is recorded as 9.8%.
With `CN(C)CCCN(C(=O)c1sc2ccccc2c1Cl)c1nc2c(F)cccc2s1.Cl`, the “hERG current change (%, negative = inhibition) at 1uM” value stood at 8.6%.
The figure for `Cc1ccc(N2CCN(C(=S)Nc3ccc(Cl)cc3)CC2)cc1` is 13.4%; for `CN(C)S(=O)(=O)Oc1ccsc1C(=O)Nc1ccccc1Cl` it is 5.7%.
Take `COc1ccc(-c2oc3ncn(CCN4CCOCC4)c(=N)c3c2-c2ccc(OC)cc2)cc1`: the “hERG current change (%, negative = inhibition) at 1uM” value was found to be -7.75%.
For the compound `C/C=C(/C)C(=O)O[C@@H]1c2c(ccc3ccc(=O)oc23)OC(C)(C)[C@@H]1OC(=O)/C(C)=C\C`, the “hERG current change (%, negative = inhibition) at 1uM” value is 9.46%.
Take `O=C(CCn1c(=O)[nH]c2ccsc2c1=O)N1CCN(c2cccc(Cl)c2)CC1`: the “hERG current change (%, negative = inhibition) at 1uM” value is reported as -6.52%.
Consider `Cc1cccc2sc(N(CCCN(C)C)C(=O)c3ccco3)nc12.Cl`, for which the “hERG current change (%, negative = inhibition) at 1uM” value is listed as -54.8%.
Consider `CCOC(=O)C1(CCc2ccccc2)CCN(Cc2ccco2)CC1`, for which the “hERG current change (%, negative = inhibition) at 1uM” value is listed as -42.7%.
Consider `CC(C)(C)OC(=O)N/N=C\c1ccc(OC(=O)c2cccs2)cc1`, for which the “hERG current change (%, negative = inhibition) at 1uM” value is on record as 9.49%.
For the compound `CCOC(=O)C1(CCOc2ccccc2)CCN(Cc2ccc(OC)c(O)c2)CC1`, the “hERG current change (%, negative = inhibition) at 1uM” value is -88.3%.
Turning to `O=C(Nc1cc(C(=O)N2CCOCC2)ccc1N1CCCC1)c1cccs1`, the “hERG current change (%, negative = inhibition) at 1uM” value is -78.2%.
On to `CCCCN(C)CCCNC(=O)c1cc(-c2cccs2)nc2ccccc12`, for which the “hERG current change (%, negative = inhibition) at 1uM” value is -80.8%.
The figure for `Cn1c(=O)c2c(ncn2CC(=O)N2CCN(c3ccc([N+](=O)[O-])cc3)CC2)n(C)c1=O` is -69.6%; for `C=CCc1ccc(OCC(O)CN2CCN(c3ccccc3OC)CC2)c(OC)c1.Cl` (stereo not shown) it is 8.86%; for `Cc1ccc2nc(NC(=O)C3CCCN(S(=O)(=O)c4cccnc4)C3)sc2c1` (stereo not shown) it is 7.66%.
Consider `O=C(NCc1cccnc1)/C(=C/c1ccccc1)NC(=O)c1ccccc1`, for which the “hERG current change (%, negative = inhibition) at 1uM” value stood at -23.3%.
As for `CCC(=O)/C=C1/Sc2ccccc2N1CC`, the “hERG current change (%, negative = inhibition) at 1uM” value is listed as 10.1%.
In the case of `Cc1cc(C)nc(-n2ncc3c2CC(C)CC3=O)n1` (stereo not shown), the “hERG current change (%, negative = inhibition) at 1uM” value amounted to 11.4%.
The figure for `O=C(O)C(=O)O.O=C(c1ccccc1)c1ccc(OCCOCCN2CCN(Cc3ccccc3)CC2)cc1` is -82.8%.
As for `CC(=O)NC(=S)NNC(=O)C(c1ccccc1)c1ccccc1`, the “hERG current change (%, negative = inhibition) at 1uM” value is 15%.
As for `O=C(CN1CCN(Cc2ccc3c(c2)OCO3)CC1)NCC(F)(F)F`, the “hERG current change (%, negative = inhibition) at 1uM” value is 11.2%.
As for `Cc1c(Cl)ccc(S(=O)(=O)NCCCn2ccnc2)c1Cl`, the “hERG current change (%, negative = inhibition) at 1uM” value is recorded as 12.2%.
Take `Cc1ccc(NC(=O)CSc2nnc(-c3ccco3)o2)c(C)c1`: the “hERG current change (%, negative = inhibition) at 1uM” value was 17.5%.
On to `CCN(CC)CCCN=Cc1c(-c2ccccc2)[nH]n(-c2nc3ccccc3s2)c1=O`, for which the “hERG current change (%, negative = inhibition) at 1uM” value is reported as -81.7%.
As for `COc1ccc(N2CCN(c3ncnc4c3cnn4-c3ccc(C)cc3C)CC2)cc1`, the “hERG current change (%, negative = inhibition) at 1uM” value was 13.6%.
On to `COc1cccc(CNC(=O)CCC2CCCN(c3cc(C)nc(N)n3)C2)c1` (stereo not shown), for which the “hERG current change (%, negative = inhibition) at 1uM” value was -18.3%.
For the compound `C=CCN(CC=C)C(=O)C(=O)c1ccn(-c2c(C)csc2C(=O)OC)c1`, the “hERG current change (%, negative = inhibition) at 1uM” value is -59.3%.
On to `CCOC(=O)c1nn(-c2ccc(F)cc2)c(=O)cc1OCC(=O)Nc1ccc(OCC)cc1`, for which the “hERG current change (%, negative = inhibition) at 1uM” value is given as 10.8%.
For the compound `CN1CCN(Cc2nnc3n2-c2ccc(Cl)cc2C(c2ccccc2)=NC3)CC1.O=CO`, the “hERG current change (%, negative = inhibition) at 1uM” value came out at -31.9%.
Consider `Cl.c1ccc2c(NCC3CCCO3)nc(N3CCCCC3)nc2c1` (stereo not shown), for which the “hERG current change (%, negative = inhibition) at 1uM” value is given as -49.3%.
`COc1ccc(OCC(=O)Nc2cc(-c3nn4c(C)nnc4s3)ccc2C)cc1`: the “hERG current change (%, negative = inhibition) at 1uM” value was 3.66%.
Consider `CC(C)c1ccc(O)c(CN2CCN(c3ccccc3)CC2)c1`, for which the “hERG current change (%, negative = inhibition) at 1uM” value is recorded as 10.3%.
The figure for `CC(C)CN1CCN(Cc2cccn2-c2ccccn2)CC1CCO` (stereo not shown) is -18.8%; for `O=C(NCc1cccnc1)c1ccc(Cl)cc1[N+](=O)[O-]` it is 7.05%; for `CCOC(=O)C1CCCN(Cc2nc(N)nc(Nc3ccc(Cl)cc3)n2)C1` (stereo not shown) it is -71.6%.
On to `O=C(OCC(=O)N1CCOCC1)c1cnc(Cl)c(Cl)c1`, for which the “hERG current change (%, negative = inhibition) at 1uM” value was -0.0536%.
`CC(Sc1ccc(Cl)cc1)C(=O)Nc1ccccc1-c1ccccc1` (stereo not shown): the “hERG current change (%, negative = inhibition) at 1uM” value was 17.4%.
`CN1CCN(c2nc(-c3ccc(Cl)cc3Cl)nc3ccccc23)CC1`: the “hERG current change (%, negative = inhibition) at 1uM” value is on record as -58.1%.
In the case of `CC(=O)Nc1ccc(NC(=O)CSc2nccn2Cc2ccccc2)cc1`, the “hERG current change (%, negative = inhibition) at 1uM” value came to 10.5%.
In the case of `CN(C)c1ccc(C(CNC(=O)c2ccco2)N2CCCC2)cc1` (stereo not shown), the “hERG current change (%, negative = inhibition) at 1uM” value is on record as 13.2%.
Regarding `CCOC(=O)c1cnc2c(OC)cccc2c1Nc1ccc2c(c1)OCCO2`, the “hERG current change (%, negative = inhibition) at 1uM” value was -3.26%.
As for `COc1ccc(OC)c(C(=O)CSc2nnc(Cc3cccs3)n2CCc2ccccc2)c1`, the figure is -6.84%; as for `Cc1c(C(=O)OCC(=O)N2c3ccccc3CC2C)oc2ccccc12` (stereo not shown), 14.6%; as for `COc1cc(OC)cc(C(=O)N2CCC(C(=O)Nc3ccc4c(c3)OCCO4)CC2)c1`, 12.5%.
Regarding `Cn1c(NCCc2ccccc2)cc(=O)n(C)c1=O`, the “hERG current change (%, negative = inhibition) at 1uM” value was 11.8%.
Regarding `COc1ccc(NC(=O)NCCCN2CCC(Cc3ccccc3)CC2)cc1`, the “hERG current change (%, negative = inhibition) at 1uM” value is reported as -82.2%.
With `CCOCCCn1c(=NC(=O)c2cccs2)c(C#N)cc2c(=O)n3cccc(C)c3nc21`, the “hERG current change (%, negative = inhibition) at 1uM” value is on record as -53.9%.
As for `Cc1cc(OC(C)C(=O)NCc2cccnc2)c2c(C)cc(=O)oc2c1` (stereo not shown), the figure is 9.3%; as for `Cc1ccc(NC(=O)COC(=O)CN2C(=O)COc3ccccc32)cc1`, 13.2%.
Turning to `COc1ccc(CC[NH+](C)CCCN2CC(c3ccccc3)CC2=O)cc1OC.O=C([O-])C(=O)[O-]` (stereo not shown), the “hERG current change (%, negative = inhibition) at 1uM” value is reported as -61.9%.
On to `CCCc1ncc(CN2CCCCC2C(=O)Nc2ccc(Oc3ccccc3)nc2)cn1` (stereo not shown), for which the “hERG current change (%, negative = inhibition) at 1uM” value was determined as 12.1%.
As for `CCN(CC(=O)NCc1ccc(F)cc1)C(=O)Cc1ccc(OC)cc1`, the figure is -37.8%.
Take `C=CCc1ccc(OCC(O)CN2CCC(Cc3ccccc3)CC2)c(OC)c1.Cl` (stereo not shown): the “hERG current change (%, negative = inhibition) at 1uM” value is given as -75%.
`CCOc1cc(NC(=S)NCCCN2CCOCC2)c(OCC)cc1NC(=O)c1cccc(F)c1`: the “hERG current change (%, negative = inhibition) at 1uM” value is on record as -0.782%.
As to `Cc1cccn2c(=O)c3cc(C(=O)NC(C)c4ccccc4)c(=N)n(CCCn4ccnc4)c3nc12` (stereo not shown), the “hERG current change (%, negative = inhibition) at 1uM” value is -10.8%.
As to `Fc1ccc(-c2nc3c(-c4ccc(F)cc4)cnn3cc2CCN2CCOCC2)cc1`, the “hERG current change (%, negative = inhibition) at 1uM” value turned out to be -3.19%.
Take `CCCn1c(SCC(=O)Nc2cccc(C(=O)OCC)c2)nnc1-c1ccoc1C`: the “hERG current change (%, negative = inhibition) at 1uM” value is reported as 5.88%.
Regarding `COCCn1c(=NC(=O)c2cccs2)sc2cc(NC(C)=O)ccc21`, the “hERG current change (%, negative = inhibition) at 1uM” value is 0.283%.
As for `CC(=O)Oc1cc2c(cc1Cl)C1(CC(c3ccccc3Cl)O2)CC(C)(C)NC(=S)N1` (stereo not shown), the figure is 4.5%.
`CC(C(=O)N1CCN(c2ccccc2)CC1)N1C(=O)C2CC=CCC2C1=O` (stereo not shown): the “hERG current change (%, negative = inhibition) at 1uM” value was 10.3%.
For the compound `CCOc1ccc(CN(C)CC(=O)NCc2ccccc2)cc1`, the “hERG current change (%, negative = inhibition) at 1uM” value is reported as -82.3%.
For `COc1ccc(CCNC(=O)c2cc3c(=O)n4ccccc4nc3n(CCN3CCOCC3)c2=N)cc1`, the “hERG current change (%, negative = inhibition) at 1uM” value was -82%.
For the compound `O=C(Nc1ccc(S(=O)(=O)NC2CCCCC2)cc1)c1ccc(Br)o1`, the “hERG current change (%, negative = inhibition) at 1uM” value is listed as 1.61%.
Take `CCN(CC)c1ccc(CN2CCC(C(=O)NCc3ccc(C)cc3)CC2)cc1.O=C(O)C(=O)O`: the “hERG current change (%, negative = inhibition) at 1uM” value worked out at -13.2%.
With `Cc1ccc(S(=O)(=O)N2CCCC2C(=O)Nc2nc3c(s2)CCCC3)cc1` (stereo not shown), the “hERG current change (%, negative = inhibition) at 1uM” value amounted to 13.2%.
Consider `CC(OC(=O)C(C)Oc1ccccc1)C(=O)Nc1ccc(S(=O)(=O)N2CCCCC2)cc1` (stereo not shown), for which the “hERG current change (%, negative = inhibition) at 1uM” value was 12.9%.
For `O=C(O)CCCCCCCCCCCc1ccccc1`, the “hERG current change (%, negative = inhibition) at 1uM” value was 12.7%.
The figure for `CCN(CC)S(=O)(=O)c1ccc2c(c1)N(CC(=O)Nc1ccc(NC(C)=O)cc1)C(=O)CO2` is 10.6%; for `Cc1nc(CCl)cc(=O)[nH]1` it is 4.26%.
